Data from the supplement of paper PMC12636033.
± gives the standard deviation of the averaged measurements. The full ranking holds about 33,000 sequences; the median of “E-score (rank enrichment, -0.5 to 0.5)” is about -0.0075, and the highest 2% start at about 0.23. The list comes from a sample in which the highest values are over-represented; it also holds similar and randomly drawn sequences.

Each sequence was assayed on WT Max(13-93) synthetic (M65Nle) (assay: PBM 8-mer E-score (E-score (rank enrichment, -0.5 to 0.5)); higher = stronger preferential binding).
Method: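 Protein binding microarray (universal PBM chip covering all 10-mers in fixed probe flanks) with chemically synthesized human Max(13-93) bHLH-LZ analogs (not full-length Max) bearing noncanonical residues (hArg, Tha, Aib, Nle at 65) and aromatic Cys staples. Read-out per 8-mer (and its reverse complement): E-score (rank-based enrichment, -0.5 to 0.5) and Z-score of median probe intensity.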

| Sequence | PBM 8-mer E-score |
| --- | --- |
| GCATGTGA | 0.314 ± 0.013 |
| CAGAGTGC | -0.201 ± 0.058 |
| ATCTTACG | -0.013 ± 0.042 |
| CCATGTGC | 0.389 ± 0.0074 |
| CCGGTCCA | -0.194 ± 0.12 |
| TGCTTGAA | 0.0947 ± 0.15 |
| CAAGAACA | 0.0399 ± 0.038 |
| ATAACATG | 0.231 ± 0.01 |
| AGTCACAG | -0.117 ± 0.061 |
| GTATATGA | 0.266 ± 0.019 |
| CCGTGGGC | -0.129 ± 0.18 |
| TGTTAACA | 0.317 ± 0.13 |
| CGCTTCCG | -0.206 ± 0.041 |
| CTATAAGA | 0.00621 ± 0.13 |
| ATGACACG | 0.298 ± 0.039 |
| ACGACATG | 0.0526 ± 0.047 |
| AACTCCGG | -0.0587 ± 0.069 |
| ATAAAAAG | 0.283 ± 0.11 |
| TATATGAA | 0.15 ± 0.097 |
| CAAGGCCA | 0.0607 ± 0.0078 |
| CTTTCTAC | 0.317 ± 0.053 |
| AATGACAG | 0.103 ± 0.13 |
| CGTGGCCC | 0.0336 ± 0.14 |
| ACGTGGAC | 0.331 ± 0.0084 |
| AATGATCC | -0.122 ± 0.097 |
| CCAGTGGG | -0.122 ± 0.16 |

| Sequence | PBM 8-mer E-score |
| --- | --- |
| CCCGTGTA | 0.183 ± 0.1 |
| AGCGATAA | -0.115 ± 0.023 |
| CAACTACG | -0.0136 ± 0.15 |
| ACGTTAGG | 0.107 ± 0.099 |
| AATTACAT | 0.135 ± 0.0071 |
| CTGCCAAC | -0.111 ± 0.013 |
| AAGCTGGC | -0.176 ± 0.06 |
| GCGCTAAC | -0.0628 ± 0.026 |
| TAAAAAAA | 0.123 ± 0.0092 |
| CGCAATAG | -0.129 ± 0.02 |
| ACACGCGG | 0.281 ± 0.03 |
| AAACCCAT | 0.236 ± 0.013 |
| CATGCTAG | 0.241 ± 0.034 |
| ATATGACA | 0.263 ± 0.014 |
| AAATTCGG | 0.0747 ± 0.038 |
| ACGATATG | 0.0765 ± 0.093 |
| CCGACCGC | -0.0589 ± 0.088 |
| CGATTATC | -0.178 ± 0.066 |
| AAGCGTTG | -0.0943 ± 0.073 |
| CACCTGGC | 0.0136 ± 0.041 |
| ATTAATAG | 0.263 ± 0.1 |
| ACCACATA | 0.00899 ± 0.073 |
| AGAATAAT | 0.177 ± 0.0073 |
| ACGTTTTC | 0.116 ± 0.034 |
| TAAAATAA | 0.15 ± 0.0044 |
| ATGTGCAG | 0.0828 ± 0.0059 |

| Sequence | PBM 8-mer E-score |
| --- | --- |
| ACGCATTC | -0.0561 ± 0.13 |
| CTTTCGTC | 0.0247 ± 0.074 |
| AACGCGGC | -0.0617 ± 0.052 |
| ATAGACGG | 0.103 ± 0.018 |
| CCCACGCG | 0.31 ± 0.011 |
| CACATTTA | 0.143 ± 0.021 |
| CACAATAC | 0.204 ± 0.018 |
| ATGTTCCC | 0.0189 ± 0.083 |
| CGCTGTGA | -0.0883 ± 0.11 |
| CCATGGTA | 0.0299 ± 0.078 |
| CTGATCAG | -0.107 ± 0.14 |
| TAACAAAA | 0.166 ± 0.0052 |
| TATTATCA | 0.2 ± 0.026 |
| AAGCTCAT | -0.131 ± 0.098 |
| GACCATGA | -0.0818 ± 0.059 |
| CTAGGTAA | -0.0715 ± 0.093 |
| CGGGTCAA | -0.125 ± 0.03 |
| AATGATAC | 0.2224 ± 0.00047 |
| CATTCATC | 0.048 ± 0.036 |
| CGTACCAG | -0.0661 ± 0.0056 |
| AAGAAATA | 0.129 ± 0.0058 |
| CAATCTCA | 8e-05 ± 0.15 |
| AAAAACAC | 0.251 ± 0.05 |
| CCATGTAA | 0.0612 ± 0.026 |
| CACTTAGG | -0.0583 ± 0.16 |
| CCCGCCCA | 0.183 ± 0.043 |

| Sequence | PBM 8-mer E-score |
| --- | --- |
| CTTTTGTA | 0.125 ± 0.051 |
| ATACGCAG | -0.0132 ± 0.082 |
| GCACAGGC | -0.146 ± 0.038 |
| CAATGGAG | 0.0245 ± 0.12 |
| CTACACGA | -0.00142 ± 0.052 |
| ACGTAAAA | 0.0973 ± 0.0094 |
| AGAAAGTA | 0.204 ± 0.0097 |
| GATGTATA | 0.117 ± 0.02 |
| ATATGATA | 0.302 ± 0.013 |
| ATGTTTAA | 0.22 ± 0.078 |
| GAATACGC | 0.0909 ± 0.01 |
| CAGTGAGC | -0.263 ± 0.02 |
| AACCACTT | 0.109 ± 0.14 |
| CCGTGACC | -0.23 ± 0.064 |
| CCAGGCGG | -0.0313 ± 0.028 |
| ATTCAACA | 0.131 ± 0.1 |
| AAATATGT | 0.124 ± 0.078 |
| TACGTATA | 0.094 ± 0.091 |
| ATGAATGA | 0.126 ± 0.034 |
| GGTGTAGA | 0.0276 ± 0.032 |
| ACATATCG | 0.0595 ± 0.028 |
| CCATTACA | 0.165 ± 0.0069 |
| GCTACGTA | 0.0754 ± 0.075 |
| GACGTAAA | 0.0324 ± 0.088 |
| GAGCCGGC | -0.26 ± 0.041 |
| ATGTGTTA | 0.275 ± 0.015 |

| Sequence | PBM 8-mer E-score |
| --- | --- |
| CCATAACG | -0.0417 ± 0.027 |
| ATTGATTA | 0.0358 ± 0.11 |
| AATTATAG | 0.279 ± 0.07 |
| TAAGGTAA | 0.156 ± 0.086 |
| CTCAAGAA | 0.026 ± 0.0068 |
| GTATTAGA | 0.223 ± 0.014 |
| ATATGATG | 0.19 ± 0.03 |
| CGGCATGC | 0.124 ± 0.05 |
| ATGACCTC | 0.0149 ± 0.085 |
| CACATACG | 0.0417 ± 0.11 |
| AAATGTAC | 0.268 ± 0.026 |
| ATGTGTAC | 0.184 ± 0.011 |
| ACAATACA | 0.106 ± 0.079 |
| AGTTATTA | 0.245 ± 0.038 |
| AAATCTCG | 0.017 ± 0.054 |
| CCGTTCAC | -0.15 ± 0.0062 |
| CTCGTGCA | 0.134 ± 0.097 |
| AACCCAAG | 0.00894 ± 0.087 |
| ATGCAGGG | 0.0122 ± 0.03 |
| AGTTTAAA | 0.164 ± 0.0074 |
| CAAAATAA | 0.239 ± 0.012 |
| AAAACAAC | -0.0511 ± 0.034 |
| TAAATATA | 0.253 ± 0.0074 |
| AACGCGTG | 0.222 ± 0.068 |
| ACATTGTG | 0.26 ± 0.054 |
| TGCGTACA | 0.188 ± 0.13 |

| Sequence | PBM 8-mer E-score |
| --- | --- |
| ATAAATAG | 0.18 ± 0.017 |
| ATGATAAC | 0.206 ± 0.023 |
| ACATAATA | 0.288 ± 0.01 |
| ACGTCGGA | -0.0798 ± 0.0092 |
| ACATGCGA | 0.141 ± 0.025 |
| AGTGGTGC | -0.0756 ± 0.066 |
| AATAAAAT | 0.144 ± 0.068 |
| ACATGCAA | 0.185 ± 0.073 |
| TATCAACA | 0.192 ± 0.053 |
| CATGCTAC | 0.0659 ± 0.14 |
| CATGGTCC | 0.0038 ± 0.074 |
| CATAACCA | 0.165 ± 0.033 |
| GTTCAGCA | 0.0207 ± 0.087 |
| AAGCACGG | 0.0974 ± 0.06 |
| CACGCGAG | 0.0779 ± 0.018 |
| AGCACGTA | -0.0146 ± 0.12 |
| AATTACAA | 0.251 ± 0.026 |
| ATGTTTTA | 0.102 ± 0.043 |
| ACATGTCT | 0.222 ± 0.1 |
| AAGTATAC | 0.246 ± 0.014 |
| GAGAGGTA | -0.0899 ± 0.13 |
| AACCCGCC | -0.0368 ± 0.068 |
| TGGTAAAA | 0.0895 ± 0.03 |
| GCGGGCCA | -0.176 ± 0.11 |
| ATGCACAG | 0.108 ± 0.0019 |
| CCTAGTCA | -0.0758 ± 0.01 |

| Sequence | PBM 8-mer E-score |
| --- | --- |
| ATATGTTA | 0.284 ± 0.051 |
| AATTAAAC | 0.218 ± 0.018 |
| CGCGTGCA | 0.285 ± 0.03 |
| GGCGGGGA | 0.303 ± 0.031 |
| AATGGTCT | -0.085 ± 0.06 |
| CCAACCCC | -0.0495 ± 0.05 |
| TTGCTAAA | -0.0675 ± 0.037 |
| AACAATAC | 0.236 ± 0.036 |
| GTAGGTAA | 0.232 ± 0.042 |
| CCACGTGA | 0.4829 ± 0.002 |
| GCAATGGC | 0.0112 ± 0.019 |
| AGTTTGTA | 0.074 ± 0.022 |
| GGTTTGTA | -0.0081 ± 0.036 |
| GTGTATTA | 0.247 ± 0.035 |
| GAACATAA | 0.16 ± 0.059 |
| ACATGCTC | 0.272 ± 0.0055 |
| GAATGTAA | 0.163 ± 0.13 |
| TCTAACAA | -0.0242 ± 0.029 |
| AAGATGAA | 0.0673 ± 0.0063 |
| GAACACGC | 0.105 ± 0.04 |
